Screening data: PubChem, several laboratories
miR122 inh: miR-122 Renilla sensor signal increase in Huh7, primary screen, miR-122 inhibitor project, cell-based, single point, plate reader. activation (reporter increase), % at 12.5 µM. hit rate 0.3% among 340,000. Huh7 miR-122 Renilla luciferase sensor, 48 h; neutral wells = 0, positive control = 100. AID 602342, 2012;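 active = mean replicate activation score at least 90 and every replicate individually at or above 90; inconclusive = only one of the two criteria met; inactive = neither criterion met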;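 also: higher luciferase means less miR-122 activity so hits act as miR-122 inhibitors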
RAD52 anneal inh: RAD52 DNA annealing inhibitors, primary screen, biochemical, FRET, single point, set 2 | hit rate 0.46% among 360,000 | recombinant RAD52 DNA annealing, FRET fluorescence | inhibition, % at 18.7 µM | DNA repair protein RAD52 homolog (Homo sapiens), P43351;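 active = every replicate showing at least 50% inhibition; inconclusive = mean inhibition at least 50% but not in every replicate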
CendR NRP1 mod: modulators of CendR peptide binding to NRP-1, primary screen, biochemical, fluorescence polarization, uHTS. hit rate 0.85% among 360,000. FAM-RPARPAR peptide binding to NRP-1. inhibition, % at 25 µM. Neuropilin-1 (Homo sapiens), O14786;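 active = inhibition or corrected inhibition above about 18%, plus a signal ratio from 0.5 to 1.5, limit read from the data, passing the limit was not always enough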
Target sequence (O14786 whole entry, looked up): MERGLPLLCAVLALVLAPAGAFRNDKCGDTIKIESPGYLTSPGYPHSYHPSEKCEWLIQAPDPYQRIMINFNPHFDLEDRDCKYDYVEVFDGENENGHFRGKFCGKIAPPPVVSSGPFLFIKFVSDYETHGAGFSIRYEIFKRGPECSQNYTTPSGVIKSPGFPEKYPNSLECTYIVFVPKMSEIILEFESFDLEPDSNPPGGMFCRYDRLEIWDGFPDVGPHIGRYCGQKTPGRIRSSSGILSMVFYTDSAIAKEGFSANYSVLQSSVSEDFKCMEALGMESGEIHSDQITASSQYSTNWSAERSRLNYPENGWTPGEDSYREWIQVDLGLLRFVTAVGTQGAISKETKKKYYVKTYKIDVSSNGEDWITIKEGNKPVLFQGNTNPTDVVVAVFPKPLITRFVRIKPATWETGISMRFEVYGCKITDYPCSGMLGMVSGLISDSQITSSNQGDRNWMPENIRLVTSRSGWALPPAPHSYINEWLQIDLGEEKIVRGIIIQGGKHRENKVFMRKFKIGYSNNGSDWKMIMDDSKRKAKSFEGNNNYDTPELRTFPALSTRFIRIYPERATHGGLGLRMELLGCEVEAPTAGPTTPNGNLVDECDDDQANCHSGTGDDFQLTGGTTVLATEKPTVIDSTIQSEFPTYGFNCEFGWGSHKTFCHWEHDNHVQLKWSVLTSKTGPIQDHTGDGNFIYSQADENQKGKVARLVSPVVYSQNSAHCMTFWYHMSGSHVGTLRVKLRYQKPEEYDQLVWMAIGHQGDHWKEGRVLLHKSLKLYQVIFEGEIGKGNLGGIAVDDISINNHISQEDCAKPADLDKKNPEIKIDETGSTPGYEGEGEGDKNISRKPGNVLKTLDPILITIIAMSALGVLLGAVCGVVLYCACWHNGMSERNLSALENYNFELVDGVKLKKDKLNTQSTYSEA
RAD54 branch: inhibitors of human RAD54 branch migration, primary screen, biochemical, fluorescence, single point; DNA repair and recombination protein RAD54-like (Homo sapiens), Q92698; RAD54 Holliday junction branch migration, FAM/BHQ fluorescence; inhibition, % at 10.4 µM; hit rate 0.14% among 360,000;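 active = mean normalized replicate activity at least 40 and at least half of replicates scoring 40 or more; inconclusive = only one of the two criteria met; inactive = mean below 40 and under half of replicates reaching 40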;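 also: inhibitors cause a drop in the FAM fluorescence signal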
FID counter: compounds displacing fluorescent DNA intercalator, primary screen, artefact control for HCV NS3 helicase inhibitor project, biochemical, FID fluorescence; DNA fluorescent intercalator displacement; inhibition, % at 7.9 µM; hit rate 0.17% among 290,000; in the data active = inhibition above about 37%;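 also: higher means more ethidium bromide displaced from hairpin DNA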
N-glyco inh: increase of ERlucT glycosylation luciferase signal, primary screen, N-linked glycosylation inhibitor project, D54 ERlucT cells, luminescence, set 2; hit rate 0.23% among 360,000; AID 588692, 2011; D54 ERlucT glycosylation luciferase reporter, 24 h; percent of 100 nM tunicamycin response; reporter increase, % at 12.5 µM;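 active = mean luciferase reporter signal, scaled so untreated is 0 and the glycosylation-blocking control 100, at or above a set limit in every replicate; inconclusive = mean reaches the limit but not every replicate does; inactive = mean below the limit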;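 also: luciferase carries N-glycosylation sites so blocking glycosylation raises the light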
DNA binding: DNA binding of candidate compounds, dose response, artefact control for RAD54 inhibitor project, biochemical, fluorescence polarization, cherry-pick | AC50, µM (highest dose often 35 µM) | AID 651673, 2012 | Acridine orange-DNA displacement, 20 min | hit rate 8% among 460 | shares compounds with RAD54 branch;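 active = signal drop giving an AC50 within twice the top valid tested concentration of each sample, actives reach about 35 µM in these data; inactive = activity opposite to expected, plus the rest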;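 also: polarization loss reports compound binding to salmon sperm DNA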
RAD52 DNA ctr: DNA-binding compounds via dye displacement, dose response, artefact control for RAD52 inhibitor project, biochemical, fluorescence polarization, cherry-pick. shares compounds with RAD52 anneal inh. Salmon sperm DNA/acridine orange FP displacement. AC50, µM. hit rate 8% among 1,000. AID 652128, 2013;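 active = fitted half-maximal concentration for signal loss at or below twice the highest dose tested, in every separate run, actives reach about 64 µM in these data; inconclusive = runs disagree, or flat partial signal loss, or poor fit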
Of the large screens only hits and unclear results are named; the others gave an inactive call (follow-up assays come after a bar, where shown). Only some compounds are listed: those with a hit (about 1.5% of all), similar ones and a draw of the others.

CCCN(CCC)CCCNC(=O)c1cc2c(=O)[nH]c3ccccc3c2s1	RAD54 branch 51.1 | DNA binding inactive
CCOc1cc2nc(-c3ccc(OC)c(OC)c3)nc(NCCCN3CCOCC3)c2cc1OC	RAD54 branch 84.6, FID counter 42.6 (no result: RAD52 anneal inh) | DNA binding inactive
C[C@@H]1CN([C@H](C)CO)C(=O)Cc2cc(NS(C)(=O)=O)ccc2O[C@H]1CN(C)Cc1ccc(-c2ccccc2)cc1	none (no result: CendR NRP1 mod, FID counter, N-glyco inh)
CCCC(c1nnnn1Cc1ccc(OC)cc1)N1CCN(c2ccccc2)CC1 (configuration not stated)	RAD54 branch inconclusive (no result: RAD52 anneal inh) | DNA binding inactive
COc1ccccc1CCC(=O)Oc1ccc(C#N)cc1OC	none
Cn1c(C(=O)NCCN2CCCCCC2)cc2c(=O)n(C)c3ccccc3c21	RAD54 branch 56.3 | DNA binding inactive
Cc1ccc(OCC(=O)Nc2cccc(-c3nnc(-c4ccccc4)o3)c2)c(C)c1	RAD54 branch inconclusive (no result: RAD52 anneal inh) | DNA binding inactive
CN(C)CCSc1nc(N)c2c3c(sc2n1)CN(C)CC3	RAD54 branch 74.9 (no result: RAD52 anneal inh) | DNA binding inactive
CN(C)C(=O)c1cccc(-c2ccc3c(c2)[C@@H]2[C@@H](CCN2S(=O)(=O)c2cn(C)cn2)[C@H](CO)N3)c1	none (no result: CendR NRP1 mod, FID counter, N-glyco inh)
C[C@@H]1CN([C@@H](C)CO)C(=O)Cc2cc(NC(=O)CCCN(C)C)ccc2O[C@@H]1CN(C)Cc1ccc(Oc2ccccc2)cc1	none (no result: miR122 inh, CendR NRP1 mod, RAD54 branch, FID counter, N-glyco inh)
CCOc1ccccc1CNS(=O)(=O)c1cc(-c2cc(C)no2)ccc1OC	none
CN(C)C(=O)[C@@H]1[C@@H](CO)[C@@H]2Cn3c(ccc(C4=CCCCC4)c3=O)[C@H]1N2CC1CC1	none (no result: CendR NRP1 mod, FID counter, N-glyco inh)
Cn1c(C(=O)NCCCN2CCOCC2)cc2c(=O)n(C)c3ccccc3c21	RAD54 branch inconclusive | DNA binding inactive
O=C(CN1CCCCC1)n1c2ccccc2c2ccccc21	RAD52 anneal inh 60.6, RAD54 branch 99.5 | DNA binding inactive | RAD52 DNA ctr inactive
Cc1ccc2oc(=O)c3cc(C(=O)NCCCN4C(C)CCCC4C)sc3c2c1 (configuration not stated)	RAD54 branch 53.8 | DNA binding inactive
CCCc1nc2c(=O)n(C)c(=O)nc-2n(C)n1	RAD54 branch 74.2 | DNA binding inactive
Cc1ccc2oc(=O)c3cc(C(=O)NCCCN4CCN(C)CC4)sc3c2c1	RAD54 branch 62.2 | DNA binding inactive
CCOCCCNC(=S)Nc1ccc2nc(N3CCCC3)cc(C)c2c1	RAD54 branch 60.4 (no result: RAD52 anneal inh) | DNA binding inactive
CCOC(=O)[C@H]1[C@H]2COc3ccccc3[C@@H]2N2C(=O)c3ccc(Cl)cc3NC(=O)[C@@]12C	none (no result: FID counter)
CCCCN(CC)CCCNC(=O)c1cc2c(=O)n(C)c3ccccc3c2n1C	RAD54 branch 61.3 | DNA binding inactive
CCN(CC)CCn1c2ccccc2c2nc3ccc([N+](=O)[O-])cc3cc21	RAD54 branch inconclusive, FID counter 43.9, N-glyco inh 70.2 | DNA binding inactive
CN1C(=O)c2cc(NC(=O)c3cccc(F)c3)ccc2OC[C@H]2O[C@H](CC(=O)O)CC[C@@H]21	none (no result: RAD52 anneal inh, CendR NRP1 mod, FID counter, N-glyco inh)
COc1ccc2c3c(n(C)c2c1)[C@@H](CO)N(C(=O)CC1CC1)CC31CN(C(=O)CC2CC2)C1	none (no result: miR122 inh, CendR NRP1 mod, RAD54 branch, FID counter, N-glyco inh)
Cc1ccc(C(=O)N2CCN(c3ccc(C(F)(F)F)cn3)CC2)cc1	none (no result: RAD52 anneal inh)
CC1CCc2[nH]c3ccc(C(=O)O)cc3c2C1 (configuration not stated)	none
CCN(CC)CCNC(=O)c1cc2cc3ccc(OC)cc3nc2o1	RAD54 branch 50.5 | DNA binding inactive
O=C(NCC[C@@H]1CC[C@H](NS(=O)(=O)c2ccccc2F)[C@@H](CO)O1)c1ccc(F)cc1	none (no result: CendR NRP1 mod, FID counter, N-glyco inh)
CC1CCN(CCCNC(=O)c2cc3c(=O)n(C)c4ccccc4c3n2C)CC1	RAD54 branch 59.4 (no result: miR122 inh) | DNA binding inactive
CCOC(=O)c1c(C)n(C)c2ccc(OCC(O)CN3CCN(C)CC3)cc12 (configuration not stated)	RAD54 branch inconclusive | DNA binding inactive
CCOc1ccc(Nc2cc(C)nc3ccc(C)cc23)cc1	none (no result: miR122 inh, RAD54 branch, FID counter)
COC(=O)[C@@]1(Cc2ccc(OC)cc2)[C@H]2c3cc(C(=O)N4CCCC4)n(CCN4CCNC4=O)c3C[C@H]2CN1C(=O)c1ccccc1	none (no result: miR122 inh, RAD52 anneal inh, CendR NRP1 mod, RAD54 branch, N-glyco inh)
CCc1ccc(-c2cc(C)no2)cc1S(=O)(=O)Nc1ccc(C)cn1	miR122 inh inconclusive
COc1ccc(S(=O)(=O)N2C[C@@H](O)COC[C@@H]3O[C@H](CC(=O)NCc4ccc(Cl)c(Cl)c4)CC[C@H]32)cc1	none (no result: CendR NRP1 mod, FID counter, N-glyco inh)
CC(CCCN1CCCC1)Nc1ccnc2cc(Cl)ccc12 (configuration not stated)	RAD52 anneal inh 51.0, RAD54 branch 55.1 (no result: FID counter) | DNA binding inactive
CC(C)Nc1ccc(C(CC(N)=O)NC(=O)c2ccccc2)cc1[N+](=O)[O-] (configuration not stated)	none
COc1ccc(S(=O)(=O)Nc2ccc3c(c2)C(=O)N([C@H](C)CO)C[C@H](C)[C@@H](CN(C)S(=O)(=O)c2ccc(F)cc2)OCCCC[C@H](C)O3)cc1	none (no result: CendR NRP1 mod, FID counter, N-glyco inh)
O=C(C[C@@H]1CC[C@@H](NS(=O)(=O)c2ccccc2)[C@@H](CO)O1)N1CCc2ccccc2C1	none (no result: miR122 inh, CendR NRP1 mod, FID counter, N-glyco inh)
CN(C)CCOc1nc(-c2ccccc2)nc2c1oc1ccccc12	RAD54 branch 80.6, N-glyco inh 114.1 (no result: miR122 inh, RAD52 anneal inh) | DNA binding inactive
O=C(CN1C(=O)c2ccccc2C1=O)NC1CCCCCC1	none (no result: miR122 inh)
CC(C)NC1CCC(Nc2ccnc3cc(Cl)ccc23)CC1 (configuration not stated)	RAD54 branch inconclusive (no result: FID counter) | DNA binding inactive
CCN1CCN(CCCNC(=O)c2cc3c(=O)oc4ccc(C)cc4c3s2)CC1	RAD54 branch 52.6 | DNA binding inactive
CCn1c(=O)c2cc(C(=O)NCCN(C)C)sc2c2ccccc21	RAD54 branch 53.2 | DNA binding inactive
CCCCN(C)CCNC(=O)c1cc2cc3ccc(OC)cc3nc2o1	CendR NRP1 mod 21.1, RAD54 branch 53.1 | DNA binding inactive
CCOC(=O)c1c(C)n(C)c2ccc(OCC(O)Cn3c(C)nc4ccccc43)cc12 (configuration not stated)	none (no result: RAD52 anneal inh)
Cc1c(Cl)ccc(S(=O)(=O)NCCCn2ccnc2)c1Cl	RAD54 branch inconclusive | DNA binding inactive
Cn1nc(-c2ccccn2)nc2c(=O)n(C)c(=O)nc1-2	CendR NRP1 mod 28.2, RAD54 branch 61.2 | DNA binding inactive
CCN1CCN(C(=S)Nc2ccc3nc(N4CCN(CC)CC4)cc(C)c3c2)CC1	RAD54 branch 61.7, FID counter 46.4 (no result: RAD52 anneal inh) | DNA binding inactive
